High-throughput results deposited in PubChem by National Center for Advancing Translational Sciences (NCATS).
DT40 TDP1 no CPT = qHTS for Inhibitors of human tyrosyl-DNA phosphodiesterase 1 (TDP1): qHTS in cells in absence of CPT. hit rate 15% among 420,000. DT40 Tdp1-/- hTDP1 cells, no CPT, ATP luminescence, 48 h. Potency, µM (highest dose often 46.2 µM), inactives show at the highest dose activity change, negative = growth inhibition, usual class: inhibitors; also: potency is read from the fitted curve at half-maximal effect; % is scaled to controls: 0 for no effect and ±100 for the full control effect; nearly all actives have a fitted effect of over 55% in size
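DT40 Tdp1-/-;hTDP1 cells, no CPT (DMSO vehicle only), 400 cells/well; compounds pin-transferred; ≥48 hr, 37 °C; CellTiter-Glo 30 min RT dark, luminescence read.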
MCF10A rerep = DNA re-replication induction in MCF 10a cells. MCF 10A DNA re-replication, Hoechst nuclear intensity, 48 h. Potency, µM (doses to about 46.1 µM), for the others: top-dose activity, positive = re-replication, most hits filed as activators. hit rate 2.9% among 350,000; also: potency is read from the fitted curve at half-maximal effect; % of control where 0% means no effect; nearly all actives have a fitted effect of over 50% in size
SW480 rerep = induces DNA re-replication in SW480 colon adenocarcinoma cells; hit rate 1.8% among 340,000; Potency, µM (highest dose often 46.1 µM), without a hit: top-dose re-replication activation, usual class: activators; SW480 DNA re-replication, Hoechst DNA content imaging, 48 h; also: potency is read from the fitted curve at half-maximal effect; % of control where 0% means no effect; nearly all actives have a fitted effect of over 55% in size
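DNA re-replication was detected as more nuclei of elevated Hoechst intensity after 48 hr exposure to compound (23 nL pinned per well of 250 cells).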
DT40 TDP1 CPT = DT40-hTDP1 cell growth loss with CPT; chicken DT40 Tdp1-/-;hTDP1 cells + 20 nM CPT, ATP luminescence, 48 h; Potency, µM (doses to about 46.2 µM), without a hit: at the top dose activity change, negative = growth inhibition, hits mostly inhibitors; hit rate 12% among 420,000; also: potency is read from the fitted curve at half-maximal effect; % is scaled to controls: 0 for no effect and ±100 for the full control effect; nearly all actives have a fitted effect of over 55% in size
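Cell growth measured by CellTiter-Glo luminescence after a minimum 48 h, 37 C compound exposure with 20 nM CPT in Tdp1-knockout DT40 cells stably expressing hTDP1, seeded 400/well; qHTS titration format.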
IL1B secr inh = inflammasome signaling inhibition, IL-1 beta readout | THP-1 LPS/ATP IL-1B secretion, AlphaLISA, 16 h; active compounds read low | activity change, % at 57.5 µM | hit rate 4.7% among 360,000 | AID 743279; in the data active = activity change below about -50%; inconclusive = mostly about -30% to -49%; also: % is scaled to controls: 0 for no effect and ±100 for the full control effect
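Secreted IL-1B measured by AlphaLISA bead assay after 16 h compound exposure of THP-1 cells; compounds (final up to 57.5 uM) added 1 h before LPS (250 ng/mL) and ATP (1.25 mM) stimulation; lower signal means less secretion.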
Chronic BCR inh = inhibitors of chronic active B-cell receptor signaling | hit rate 0.05% among 340,000 | Potency, µM (top dose mostly 46.1 µM), for the others: top-dose activity change, negative = inhibition, most hits filed as inhibitors | ABC-DLBCL IkBa-CBG/CBR reporter, luminescence ratio, 4 h; active = well fitted inhibition curve with a large enough effect in the signal ratio, with a control signal flat, not every such curve was filed as active; inconclusive = small, poorly fitted or top-dose-only effect, or effect the other way, or a change in a side signal; the % refers to the signal ratio;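 also: potency is read from the fitted curve at half-maximal effect; plate controls were basal doxycycline-induced cells for no effect and cells given 10 µM MG132 for full effect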
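Cell line TMD8 (human ABC DLBCL), stably expressing tet-inducible CBG68-IkBa fusion and CBR; IMDM/0.5% FBS; cpd up to 46 uM; dox induction, 4 h, 37C/5% CO2; dual luminescence; green/red ratio; MG132 control.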
Numbers without * were called inactive; u = inconclusive; x = no result shown; ! = not active in a repeat; [ ] = another dose, or the depositor's remark. A selection: hits, their analogues and other compounds. The true share with any hit is near 19%. Unless noted, calls follow the shape of the dose curve; as a rule, active = well fitted curve in the direction sought with a large enough effect; inconclusive = small, poorly fitted or top-dose-only effect, or another doubt; inactive = no such curve, though single readings can be large; an effect the other way counts as inactive or inconclusive.

SMILES | DT40 TDP1 no CPT | MCF10A rerep | SW480 rerep | DT40 TDP1 CPT | IL1B secr inh | Chronic BCR inh
O=C(OCc1cn([C@H]2C[C@H](c3ccc(Cl)cc3)N(CC3CCCCC3)C[C@@H]2O)nn1)c1ccccc1 | -25.7% | x | x | -14.1% | 11.2 | x
Cc1cc(=O)[nH]c(N/N=C/c2ccccc2Cl)n1 | u | u | 11.2% | -21.1% | -13.5 | 4.7%
Cc1ccc(Nc2c(-c3ccc(C)s3)nc3cccc(C)n23)cc1 | 12.6µM* | x | x | 12.6µM* | x | x
CSc1ccc(CCNC(=O)C2CCCN(c3ncnc4c3nc3n4CCCCC3)C2)cc1 (configuration not stated) | u | 16.3% | u | u | -68.6* | 5.6%
CCC(C)(C)n1nnnc1CN1CCC(NC(=O)c2ccc(Br)cc2)CC1 | 20.6µM* | 6.4% | 2.4% | u | -7.7 | 2.9%
Nc1c(-c2ccc(F)c(F)c2)nc2ncccn12 | -3.9% | x | x | 11.9% | -5.8 | x
CC(=O)Nc1ccc(-c2ccnc3c2CC(C)(C(=O)NCc2ccco2)O3)cc1 (configuration not stated) | 1.16µM* | x | x | 1.46µM* | 54.8 | x
CCOC(=O)C1=C(C)NC(C)=C(C(=O)OCC)C1C(=O)OCC(=O)NCc1ccccc1 | u | 12.3% | 11.2% | -29.8% | -6.1 | -6.4%
O=C1CCCC1C(=O)Nc1ccc2ccccc2c1 (configuration not stated) | -22.0% | 0.7% | -6.2% | -0.5% | u | u
O=C(Nc1ccccc1C(=O)NC1CCCC1)NC1CCCC1 | u | 254.4%[0.0737 µM] | -13.2% | -19.9% | -4.6 | u
C=C1N(c2ccccc2)C(=O)OC1(C)C | -1.1% | -4.5% | 21.8% | -1.4% | 0.3 | -7.3%
CCn1cnc2sc(-c3ccccc3)cc2c1=O | -14.7% | 21.8% | -5.4%[9.22 µM] | -18.9% | -0.8 | u
COc1cccc(NC(=O)N(Cc2cn(C)c3ccccc23)C2CCCCC2)c1 | 7.31µM* | x | x | 4.11µM* | x | x
Cc1ccc(Cn2c(SCc3ccc(C(=O)N4CCCCCC4)cc3)nc3ccncc32)cc1 | 20.6µM* | x | x | u | x | x
CCOC(=O)CNC(=S)N(Cc1ccc(C)cc1)Cc1ccc(C)o1 | u | 16.0% | -2.6% | u | -55.2* | -9.8%
CC1(Cc2ccc(S(C)(=O)=O)cc2)C(=O)Nc2ccc(Cl)cc21 (configuration not stated) | -23.9% | x | x | 6.3% | -15.7 | x
C=C1CCC[C@]2(C)C[C@H]3OC(=O)C(CNCCN(CC)CC)[C@H]3CC12 (some centres not stated) | 16.4µM* | 3.5% | u | u | -96.5* | u
C[C@@H]1CN([C@H](C)CO)C(=O)c2c(c3ccccc3n2C)-c2ccccc2CO[C@H]1CN(C)C(=O)NC1CCCCC1 | 25.9µM* | x | x | 18.4µM* | 21.4 | x
COc1cc(CN2CCCC(CO)(Cc3ccccc3C)C2)cc2c1OCO2 (configuration not stated) | u | 16.2% | -12.4% | 14.6µM* | -62.8* | -16.2%
COc1cc(C(=O)Nc2sc3c(c2C(=O)NCc2ccco2)CCCC3)cc(OC)c1OC | 20.6µM* | 18.4µM* | -3.1% | u | u | -14.3%
CCOC(=O)N1CCN(CC(=O)Nc2nnc(C(F)(F)F)s2)CC1 | 1.3% | -0.2% | -2.6% | -11.8% | 30.5 | 11.1%
OC1(c2cccnc2)CCN(Cc2ccc3c(c2)CN(Cc2ccc(Cl)cc2)CCO3)CC1 | -22.9% | x | x | -14.1%[9.04 µM] | x | x
O=C1CCCCC1Nc1ccc2ccccc2c1 (configuration not stated) | -11.7% | u | u | -4.0% | -64.1* | x
CN(C)c1ccc(C2C=Cc3ccccc32)c2ccccc12 (configuration not stated) | u | x | x | -19.2% | x | x
COc1cc2sc(-c3ccccc3OC)c(-c3ccc(OCCN4CCCCC4)cc3)c2cc1OC | u | u | -4.2% | u | -3.6 | -11.3%
SMILES | DT40 TDP1 no CPT | MCF10A rerep | SW480 rerep | DT40 TDP1 CPT | IL1B secr inh | Chronic BCR inh
Cc1cccc(C)c1NC(=S)NC(=O)c1cccc(Cl)c1 | u | x | x | u | 5.2 | x
CCc1nc(C)cn1S(=O)(=O)c1cc(C)c(OC)c(C)c1C | 10.3µM* | u | 15.9% | 8.2µM* | -4.4 | -10.6%
CCCN(CC(=O)Nc1ccccc1C)C(=O)COC(=O)CSc1ccc([N+](=O)[O-])cc1 | 0.3% | 1.5% | 0.9% | -8.1% | 1.4 | u
O=C(NCN1CCN(c2ccccc2)CC1)c1cnccn1 | 3.8% | 14.9% | -19.9% | -14.5% | -2.1 | -0.5%
NS(=O)(=O)c1cccc(NC(=O)COC(=O)/C(=C/c2cccs2)c2cccs2)c1 | 23.1µM* | u | -3.6% | u | -93.2* | u
CCOc1ccc(CNC(=O)c2cc3cc(S(=O)(=O)N4CCCCC4)ccc3n2C)cc1 | 16.4µM* | x | x | 18.4µM* | x | x
CCSc1nc2ccccc2c(=O)n1Cc1ccc(F)cc1 | -27.1% | 21.1% | -1.6% | 0.1% | 1.8 | u
Cc1ccc(NC(=S)N(CCCN2CCOCC2)Cc2ccccn2)cc1 | -3.2% | 21.7% | -3.4% | -2.5% | 9.7 | -5.9%
CC1C(=O)N2CCCc3cc(S(=O)(=O)N(C)Cc4ccccc4)cc1c32 (configuration not stated) | u | 9.1% | -9.5% | u | 26.8 | -8.7%
CC1=Nc2ccccc2N=C(NC(=O)c2ccccc2)C1c1ccc(Cl)cc1 (configuration not stated) | 20.6µM* | 1.7% | 1.9% | u | -58.2* | u
Cc1ccc(C(=O)Oc2cccnc2)cc1[N+](=O)[O-] | -13.1% | 17.6% | 0.0% | 2.0% | 0.0 | 2.5%
N#Cc1cc2c(=O)n3ccccc3nc2n(Cc2cccnc2)c1=O | -6.7% | 11.6µM* | 2.31µM* | -0.6% | 8.3 | x
Cc1oc(-c2ccc(Cl)cc2)nc1CN1CCC(C(=O)NCc2cccnc2)CC1 | u | u | 1.9% | -3.3% | -58.1* | u
CCSc1nnc(N2C(=O)c3ccc(C(=O)c4ccc(C(=O)O)cc4)cc3C2=O)s1 | 16.6% | u | 5.7% | 5.6% | 9.9 | -1.8%
Cc1ccc(C(C)C)c2oc(=O)cc(-c3ccc(-c4ccc(C(F)(F)F)cc4)cc3)c12 | 20.6µM* | -4.6% | -10.2% | 14.6µM* | 0.0 | 1.0%
CC(C)c1ccc(OCC(=O)Nc2ccc(S(=O)(=O)Nc3ncccn3)cc2)cc1 | -2.1% | x | x | 5.6% | x | x
